Experimental data reported in PubChem BioAssay (Tox21).
Where “and” joins values, the source holds several entries; their conditions need not be identical. Equal entries are not always repeated. Results filed as inconclusive are left out. Entries that show only a call come without a potency. Calls of active or inactive are those of the source. Calls come from the whole dose curve; as a rule, active = well fitted cell-killing curve with a large enough effect in the repeat runs; inconclusive = weak or mixed curves, or effect the other way; inactive = flat fitted curve, though single readings scatter.

test: qHTS RealTime-Glo MT Cell Viability Assay in HepG2 cells - 40 hour (AID 1224870); details: RealTime-Glo luminescence; series mostly up to 76.8 µM; note: nearly all actives have a fitted effect of over 50% in size
Excerpt: National Center for Advancing Translational Sciences [NCATS]
NIH Chemical Genomics Center [NCGC]
U.S. Environmental Protection Agency [EPA]
National Institutes of Environmental Health Sciences [NIEHS]
National Toxicology Program [NTP]
U.S. Food and Drug Administration [FDA]
Measure of cell viability is critical in the cell-base assay. Analysis of cell viability is necessary for the characterization of cell responses to cytotoxic drugs and environmental stress. A RealTime-Glo MT Cell Viability Assay to monitor cell viability in real time of continues cell culture during 40 hours of compound treatment was used to screen Tox21 10K library compounds in HepG2 cells. The RealTime-Glo MT Cell Viability Assay is a nonlytic, homogeneous, bioluminescent method to measure cell viability in real time using a simple, plate-based method. The assay involves adding NanoLuc luciferase and a cell-permeant prosubstrate to cells in culture. Viable cells reduce the proprietary prosubstrate to generate a substrate for NanoLuc luciferase. This substrate diffuses from cells into the surrounding culture medium, where it is rapidly used by the NanoLuc Enzyme to produce a luminescent signal. The signal correlates with the number of viable cells, making the assay well suited for cytotoxicity studies.
Tox21 Assay Protocol Summary:
The mixture of HepG2 cell suspension and reagents were dispensed at 600cells/6 ul/well in 1536-well tissue culture treated black solid bottom plates using a Multidrop dispenser. After the assay plates were incubated at a 37 C/5% CO2 incubator for 5 hours, 23 nL of compounds dissolved in DMSO, positive and negative controls was transferred to the assay plate by a pintool work station. The plates were incubated at 37 C for 40 hours. The luminescence intensity were measured at 0h, 8h, 16h, 24h, 32h and 40h time points using ViewLux plate reader during compound treatment.
Potency is the fitted concentration of half-maximal effect.

SMILES | Potency | activity change, negative = cytotoxic
O=c1[nH]c(=O)n([C@H]2C[C@H](O)[C@@H](CO)O2)cc1F | inactive | –
Cc1ccc(C(=O)O)cc1 | inactive | –
C=CC(=O)OCCOC(=O)C=C | inactive | –
COc1ccc(-c2coc3cc(O)ccc3c2=O)cc1 | inactive | –
CC(C)(C)C1CCC(=O)CC1 | inactive | –
Oc1cc(Cl)cc(Cl)c1Cl | inactive | –
O=C(O)c1cc(N=Nc2ccc([N+](=O)[O-])cc2)ccc1O | inactive | –
Cc1ccc(O)c(O)c1 | inactive | –
C[C@@H](O)[C@H](N)C(=O)O | – | -3.3% [at 15.8 µM] (inactive)
CC(C)(c1cc(Br)c(OCC(Br)CBr)c(Br)c1)c1cc(Br)c(OCC(Br)CBr)c(Br)c1 (stereo not given) | inactive | –
NC(=S)NC(N)=S | inactive | –
Cc1ccc(-c2ccccc2)cc1 | inactive | –
CC(C)CCCCCOC(=O)CCS | inactive | –
Cc1cc(C(C#N)c2ccc(Cl)cc2)c(Cl)cc1NC(=O)c1cc(I)cc(I)c1O (stereo not given) | inactive | –
COC(=O)c1ccccc1C | inactive | –
O=[N+]([O-])c1ccc(O)cc1C(F)(F)F | inactive | –
CNc1ccc([N+](=O)[O-])cc1 | inactive | –
CCN(CC)C(=O)c1cc(S(=O)(=O)Cc2ccccc2)c(N2CCC(c3ccccc3)CC2)cc1N(CC)CCN(C)C | 13.6 µM (active) | –
CC(C)NC[C@@H](O)COc1ccc(CC(N)=O)cc1 | inactive | –
c1cnccn1 | inactive | –

SMILES | Potency | activity change, negative = cytotoxic
OC[C@@H](O)[C@@H](O)CO | inactive | –
Fc1ccc(C(c2ccc(F)cc2)N2CCNCC2)cc1 | inactive | –
CN(C)C(=O)COC(=O)Cc1ccc(OC(=O)c2ccc(N=C(N)N)cc2)cc1 | inactive | –
Cc1cc(C(C)(C)C)cc(C)c1CC1=NCCN1 | inactive | –
CCN1C(=O)c2ccccc2C1Nc1ccc(OCCN2CCCCC2)cc1 (stereo not given) | inactive | –
CCOc1ccc2ccccc2c1C(=O)N[C@@H]1C(=O)N2[C@@H]1SC(C)(C)[C@@H]2C(=O)O | inactive | –
C=Cc1ccccc1C=C | inactive | –
CN(C)Cc1cc(C(C)(C)C)c(O)c(C(C)(C)C)c1 | inactive | –
S=c1nccc[nH]1 | inactive | –
C#C[C@]1(OC(C)=O)CC[C@H]2[C@@H]3CCC4=C[C@@H](OC(C)=O)CC[C@@H]4[C@H]3CC[C@@]21C | inactive | –
O=C(/C=C/c1ccc(O)c(O)c1)O[C@@H](C(=O)O)[C@@H](OC(=O)/C=C/c1ccc(O)c(O)c1)C(=O)O | inactive | –
NC(=O)c1cccc([N+](=O)[O-])c1 | inactive | –
CCCC1CCC(=O)CC1 | inactive | –
C=Cc1cccc(C)c1 | inactive | –
CC1=CCC(=C(C)C)CC1 | inactive | –
Cc1cc(-n2nc3ccc(Cl)cc3n2)c(O)c(C(C)(C)C)c1 | inactive | –
C#CC1(O)CC[C@H]2[C@@H]3CCC4=CCCC[C@@H]4[C@H]3CC[C@@]21C (stereo not given in full) | 49 µM (active) and 23.9 µM (active) | –
OC1CCCc2ccccc21 (stereo not given) | inactive | –
CC1(C)CC(O)CC(C)(C)N1 | inactive | –
COc1c(C)c2c(c(O)c1C/C=C(\C)CCC(=O)OCCN1CCOCC1)C(=O)OC2 | inactive | –
